# In the supplement of paper PMC4723716:
# Whole data set: some 3,600 compounds, median “viability index relative to DMSO control” near 0.81, cut for the lowest 2% near 0.13. What follows is part of a selection rich in the lowest values, with near analogues and random picks from the rest.
# Tested on: Plasmodium falciparum NF54 stage V gametocytes
# Test: viability index relative to DMSO control (fraction); higher = less gametocyte killing
# Conditions: 1.25 µM, incubation time: 72 h
# 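Note: Saponin-lysis sexual stage assay in serum-free medium: MitoTracker Red CMXRos staining plus saponin, high-content imaging, particle count per well divided by plate mean of DMSO wells.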
row,Structure (SMILES),viability index
1,CCOc1ccc(C=C(C#N)c2nc3ccccc3[nH]2)cc1OC,0.837
2,CCOC(=O)C1=C(C)N(CCNc2ncc(C(F)(F)F)cc2Cl)C(=O)CC1,1.04
3,Fc1ccc(CSc2nc3cccnc3[nH]2)cc1,1.24
4,O=[N+]([O-])c1ccc2nc(Nc3ccc(Cl)c(Cl)c3)c(Nc3ccc(Cl)c(Cl)c3)nc2c1,0.0962
5,CC(=O)N(C1=C(N2CCCC2)C(=O)c2ccccc2C1=O)c1ccc(F)cc1,1
6,C=CCOC(=O)C1=C(C)N2CCSC2=C(C#N)C1c1ccco1 (stereo unspecified),1.13
7,Cc1[nH]c2ccccc2c1C=Cc1cc[n+](C)cc1,1.08
8,CCCCCOC(=O)C1=C(C)NC2=C(C(=O)CC(C)(C)C2)C1c1ccncc1 (stereo unspecified),0.891
9,CC(=O)N(C1=C(N2CCCC2)C(=O)c2ccccc2C1=O)c1cccc(F)c1,1
10,O=C(C[n+]1cc(-c2ccc(F)cc2)n2c1CCC2)Nc1ccc(Cl)cc1,1.44
11,O=C(Nc1ccc(Oc2ccc(OC(F)(F)F)cc2)cc1)C1CC1,0.693
12,CCN1CCN(c2cc(C)c3cc(NC(=O)c4cncc(Br)c4)ccc3n2)CC1,0.801
13,O=c1c(=O)n(Cc2cccc(C(F)(F)F)c2)ccn1CCc1ccccc1,0.751
14,COc1ccc(NC(=O)C2c3ccccc3C(=O)N(CC(C)C)C2c2cccs2)cc1Cl (stereo unspecified),0.104
15,O=C(Nc1ccc(-c2nc3ccccc3[nH]2)cc1)c1ccc(-c2ccc(Cl)cc2)o1,0.725
16,Cc1cc(Nc2cccc([N+](=O)[O-])c2)nc2cc(O)ccc12,0.819
17,COc1ccc(C=NNc2cc(C)nc3ccc(OC)cc23)c(OC)c1,0.591
18,Cc1cccc(NC(=O)C2C3C=CC4(O3)C2C(=O)N(CC2COc3ccccc3O2)C4C(=O)NC2CCCC(C)C2C)c1 (stereo unspecified),1.33
19,COc1cc2c(cc1OC)C(COc1ccc(F)cc1)N(C(=O)c1ccc(OC(C)C)cc1)CC2 (stereo unspecified),0.66
20,c1ccc2nc3c(nnc4ccccc43)nc2c1,0.092
21,COc1cc(C(=O)Nc2nnc(-c3ccccc3)o2)cc(OC)c1OC,0.81
22,Cc1ccc(CN2C(=O)C(O)(CC(=O)c3ccccc3)c3ccccc32)cc1 (stereo unspecified),0.914
23,N=c1n(CCN2CCCCC2)c2ccccc2n1CC(O)COc1ccc(Cl)cc1 (stereo unspecified),0.746
24,CC(C)c1nc(N2CCN(C(=S)NCc3ccccc3)CC2)c(C#N)c2c1COC(C)(C)C2,0.0888
25,CC(=O)N(C1=C(N2CCC(C)CC2)C(=O)c2ccccc2C1=O)c1cccc(F)c1,0.892
26,CCOC(=O)c1sc(Nc2c(Cl)cc(S(N)(=O)=O)cc2Cl)nc1C,0.886

row,Structure (SMILES),viability index
1,CCOC(=O)c1ccc(N(C(=O)Cc2c[nH]c3ccccc23)C(C(=O)NC2CCCCC2)c2cccc(OC)c2OC)cc1 (stereo unspecified),0.849
2,CCOC(=O)c1ccc(N(C(=O)Cc2c[nH]c3ccccc23)C(C(=O)NC2CCCCC2)c2cccnc2)cc1 (stereo unspecified),0.513
3,Cc1cc(Nc2ccc(O)cc2)nc2cccc(O)c12,0.735
4,O=C(Nc1ccc(O)cc1)c1cccc(S(=O)(=O)N2CCCCC2)c1,1.03
5,N#Cc1cc2nc3c(nc2cc1C#N)-c1ccccc1C3=O,0.0308
6,COC(=O)c1c(NC(=O)c2ccc(S(=O)(=O)N3CCOCC3)cc2)sc2c1CCN(C(C)=O)C2,0.76
7,CCCNC1=C(N(C(C)=O)c2ccc(C)cc2)C(=O)c2ccccc2C1=O,0.0531
8,OC1CCCCC1C1(NC(=S)Nc2ccccc2)CCCCC1 (stereo unspecified),1.08
9,CC1CCc2c(sc(NC(=O)c3ccccc3F)c2C(=O)NCc2ccccc2)C1 (stereo unspecified),1.42
10,CC(=O)N(C1=C(N2CCOCC2)C(=O)c2ccccc2C1=O)c1ccc(F)c(F)c1,0.0694
11,NC(=S)NN=Cc1cc([N+](=O)[O-])ccc1O,0.176
12,O=[N+]([O-])c1cc(C(F)(F)F)cc([N+](=O)[O-])c1Sc1cccc2cccnc12,0.0789
13,COc1ccc(C2c3[nH]c4ccccc4c3C[C@H]3C(=O)N(CCC(C)C)CC(=O)N23)cc1 (stereo partly specified),0.803
14,CC(NCCN1CCNCC1)c1cc(C(C)(C)C)cc2c1CCC2(C)C (stereo unspecified),0.104
15,C1=C(c2ccccc2)CCN(c2ncnc3c2nc2n3CCCCC2)C1,0.916
16,Cc1oc2c(c1C(=O)NCC1CCCO1)C(=O)c1ccccc1C2=O (stereo unspecified),0.195
17,Nc1ccc(C(=O)Nc2ccc(-c3nc4ccccc4o3)cc2)cc1,0.703
18,CC(C)=CCCC(C)=CCCC(C)NCCN1CCNCC1 (stereo unspecified),0.135
19,CN(C)CCNc1cc(-c2ccccc2)nc2ccccc12,0.909
20,CC(=O)N(Cc1ccc(F)cc1)C1=C(NCCc2ccccc2)C(=O)c2ccccc2C1=O,0.0184
21,CCOC(=O)c1cnc2c(OC)cccc2c1Nc1ccc(C(C)=O)cc1,1.27
22,COCCCNC(=O)C=Cc1ccc(C(C)C)cc1,0.976
23,CC12C(=O)N(c3cccc(C(=O)O)c3)C(=O)C1C1c3ccccc3C2c2ccccc21 (stereo unspecified),1.15
24,CCOc1ccc2[nH]c(=O)c(CN(CCCN3CCOCC3)C(=S)NCCCN(CC)CC)cc2c1,0.814
25,COc1ccc2[nH]c(SCC(=O)Nc3cccc(NC(=O)CSc4nc5cc(OC)ccc5[nH]4)n3)nc2c1,0.353
26,CCOc1ccc2nc3cc(NCc4ccco4)ccc3c(N)c2c1,0.775

row,Structure (SMILES),viability index
1,Cc1ccnc(Nc2nc(-c3ccc(Cl)cc3)cs2)c1,0.938
2,O=C(C=Cc1ccccc1)Nc1ccc(-c2nc3cc(NC(=O)C=Cc4ccccc4)ccc3[nH]2)cc1,0.11
3,COc1cc2nc(Nc3ccc(F)cc3)nc(N)c2cc1OC,0.787
4,O=[N+]([O-])c1ccc(N2CCCN(C(=S)Nc3ccccc3)CC2)nc1,0.0788
5,O=C(Nc1ccc2oc(-c3ccc(I)cc3)nc2c1)c1ccc([N+](=O)[O-])o1,0.0302
6,c1ccc2c(c1)ccc1cc3cccc[n+]3cc12,0.0821
7,N#CC(=Cc1ccc(Sc2ccccc2)o1)c1nc2ccccc2[nH]1,0.776
8,CC(Cc1ccsc1)Nc1nc2nonc2nc1N(C)C (stereo unspecified),0.853
9,O=S(=O)(NCCNc1ncnc2scc(-c3ccccc3)c12)c1ccc(Cl)c(Cl)c1,0.554
10,O=C(NCc1ccccc1)C(c1ccc(F)cc1)N(Cc1ccco1)C(=O)c1cnccn1 (stereo unspecified),0.72
11,O=C(Nc1ccc(-c2nnc(-c3ccc(NC(=O)c4ccccc4[N+](=O)[O-])cc3)o2)cc1)c1ccccc1[N+](=O)[O-],0.756
12,Oc1c(CN2CCN(Cc3ccc4cccnc4c3O)CC2)ccc2cccnc12,0.601
13,CCN(CC)CCNc1ccc(Nc2ccnc3cc4ccccc4cc23)cc1,0.423
14,COc1cccc(CNC(=O)Cn2ncc3c(=O)oc4ccc(C)cc4c32)c1,0.843
15,N=c1c2c(n(Cc3ccccc3)c3c1CCC3)CCC2,0.87
16,CC(C)(C)CC(C)(C)c1ccc(O)c(CN2CCN(CCC#N)CC2)c1,0.735
17,CN(C)CCNc1c2c(nc3ccccc13)CCC2,0.953
18,Cn1c(=O)c(Cl)c2c3c(c(Cl)ccc31)C(=O)c1ccccc1-2,0.0761
19,Cc1ccc(C=Cc2ccc3ccccc3[n+]2C)cc1,0.754
20,COc1ccc(-c2nc(NC(=O)CS(=O)(=O)c3ccccc3)sc2C)cc1,1.02
21,Cc1ccc(-c2cc3c(nn2)-c2ccccc2C3=O)cc1,0.65
22,Cc1cc(C)nc(Nc2nc(C)c3cc(C)c(C)cc3n2)n1,0.196
23,CCC(C)NCC(O)(c1ccc(Cl)cc1)c1ccc(Cl)cc1 (stereo unspecified),0.699
24,O=C(CNCCc1ccccc1)NC(c1ccccc1)c1ccccc1,0.761
